Screens (PubChem)
Hits are enriched below; roughly 1.2% of the tested compounds scored in any of these assays.
Avidin fluor = green autofluorescence of compounds with avidin beads – biophysical, 488/530 nm, flow cytometry, artefact control, profiling panel; AID 1775, 2009; compound fluorescence 488/530 nm; stronger effect = higher value; 220,000 tested, 0.38% active; fluorescence (KMESF) at 10 µM; in the data active = fluorescence above about 47
RGS16-Gao HTS = modulators of RGS16 binding to Galphao, primary screen, biochemical, human proteins, multiplexed bead flow cytometry. Regulator of G-protein signaling 16 (Homo sapiens) + Guanine nucleotide-binding protein …. bead-based flow cytometry RGS16-Galphao binding, fluorescence; actives lie on both sides. binding response (% of control), % at 10 µM. 220,000 tested, 0.38% active; call rule not given here;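 note: Galphao activated by GDP with aluminum fluoride before binding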
RGS7-Gao reg = RGS7-Galphao binding modulators, primary screen, biochemical, multiplexed bead flow cytometry. Guanine nucleotide-binding protein G(o) subunit alpha (Homo sapiens), P09471. actives lie on both sides. binding response (% of control), % at 10 µM. 220,000 tested, 0.35% active. AID 1439, 2008; in the data active = binding response below about 49% or above about 150%; inconclusive = no clear call, values can overlap the other calls; inactive = in between;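 note: fluorescent Galphao held in activated GDP-AlF4 state binding bead-coupled RGS7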
Target sequence (P09471 whole entry, looked up): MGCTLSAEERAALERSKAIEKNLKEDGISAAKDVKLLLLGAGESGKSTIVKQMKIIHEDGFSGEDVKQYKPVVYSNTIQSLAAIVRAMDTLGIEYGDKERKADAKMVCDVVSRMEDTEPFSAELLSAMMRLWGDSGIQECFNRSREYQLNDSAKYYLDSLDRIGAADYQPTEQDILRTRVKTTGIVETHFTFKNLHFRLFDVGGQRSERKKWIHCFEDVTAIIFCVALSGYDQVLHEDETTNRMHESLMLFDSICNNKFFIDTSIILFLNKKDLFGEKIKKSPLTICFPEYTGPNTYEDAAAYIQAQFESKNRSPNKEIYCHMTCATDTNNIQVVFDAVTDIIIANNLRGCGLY
RGS4-Gao reg = modulators of RGS4 binding to Galphao, primary screen, biochemical, multiplexed bead flow cytometry | 220,000 tested, 0.33% active | Guanine nucleotide-binding protein G(o) subunit alpha (Homo sapiens), P09471 | binding response (% of control), % at 10 µM | actives lie on both sides; in the data active = binding response below about 49% or above about 150%; inactive = in between;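 note: fluorescent Galphao activated with aluminum fluoride binding bead-coupled RGS4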
RGS8-Gao = RGS8-Galphao binding modulators, primary screen, biochemical, multiplexed bead flow cytometry | Guanine nucleotide-binding protein G(o) subunit alpha (Homo sapiens), P09471 | actives lie on both sides | response (percent of control binding), % at 10 µM | 220,000 tested, 0.34% active | AID 1423, 2008; in the data active = response below about 60% or above about 140%; inactive = in between;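 note: Galphao activated as the GDP aluminium fluoride complex binding bead-coupled RGS8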
GSH bead fluor = compound fluorescence on glutathione beads, profiling panel, artefact control, biophysical, 488/530 nm, flow cytometry; fluorescence (KMESF) at 10 µM; GSH beads flow cytometry, compound fluorescence 488/530 nm; stronger effect = higher value; 190,000 tested, 0.25% active; in the data active = fluorescence above about 89;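 note: glutathione beads carrying GST-tagged Bcl family fusion proteins plus one bare bead set; values are compound well signal with DMSO vehicle wells as background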
Active calls of the source: *; ? = inconclusive; · = no result given; [ ] = remark or other dose.

SMILES	Avidin fluor	RGS16-Gao HTS	RGS7-Gao reg	RGS4-Gao reg	RGS8-Gao	GSH bead fluor
COc1cc(OC)c(-c2c3cc(O)c(=O)cc-3oc3cc(O)c(O)cc23)cc1OC	-1	30	-3.2*	37*	32*	283*
CC(C)Oc1ccc(CNCCC2(C(C)C)CCOC(C)(C)C2)cc1 (stereo not drawn)	18	104	100	105	104	35
O=C(CSc1nc2ccc([N+](=O)[O-])cc2[nH]1)NCCc1ccccc1	61*	105	124	103	101	15
O=C(COC(=O)c1ccccc1)NCc1cccs1	5	108	102	104	103	9
Cc1cc(=O)[nH]c(SCC(=O)Nc2cccc3ccccc23)c1C#N	132*	219*[activator]	184*[activator]	224*[activator]	115	29
Cc1cc(NC(=O)c2ccc(S(=O)(=O)N(C)C)cc2)n(-c2ccccn2)n1	88*	104	122	108	104	26
CC(C)CCNC(=O)CN(C(=O)Cn1nnc(-c2ccccc2F)n1)c1cccc2c1CCCC2	-1	0.7*	12*	20*	12*	23
c1cncc(CNc2nc(N3CCOCC3)nc(N3CCOCC3)n2)c1	67*	98	131	111	95	34
Cn1c(=O)c2c(ncn2CC(=O)Nc2ccccc2N2CCOCC2)n(C)c1=O	67*	103	122	106	100	26
CCCCOc1ccc(N=Cc2cccs2)cc1	1	44	97	92	80	6
CC1(C)Cc2c(C#N)c(SCC(=O)c3ccccc3)nc(N3CCOCC3)c2CS1	49*	102	127	104	102	23
COC(=O)C(C)Sc1nc(N)c(NC(=O)c2ccco2)c(=O)[nH]1 (stereo not drawn)	8	106	104	106	101	19
COc1cc(/C=N\Nc2ccc([N+](=O)[O-])cc2)ccc1OCC(=O)Nc1ccc(C)c(C)c1	61*	103	95	92	100	13
CCNC(=S)N(Cc1ccc2c(c1)OCO2)C1CC(=O)N(c2ccc(OC)cc2)C1=O (stereo not drawn)	5	32	82	85	71	19
Cc1nc(N2CCOCC2)c(C#N)c(C)c1Br	7	101	102	103	100	260*
COc1ccc(NC(=O)CSc2ccc(NC(C)=O)cc2)cc1S(=O)(=O)N1CCCCC1	74*	105	133	136	100	23
CC(C)=CCCC(C)CN1CCC(N2CCC(C(=O)N3CCCC3)CC2)CC1 (stereo not drawn)	3	101	101	104	102	10
O=C(Nc1ccc(S(=O)(=O)N2CCOCC2)cc1)c1ccc2c(c1)OCO2	5	102	?	104	101	·
CCN(CC)c1ccc(N=Cc2ccccc2[N+](=O)[O-])cc1	2	58	95	93	84	9
Cc1nnc(-c2cnn(C)c2N)n1Cc1ccccc1F	6	108	97	104	103	270*
O=C(NCCc1ccccc1F)/C(=C/c1cccnc1)NC(=O)c1ccccc1	6	78	97	101	96	13
COc1ccccc1N1CCN(C(=O)CN(c2ccc(C)c(C)c2)S(C)(=O)=O)CC1	6	115	101	103	107	268*
CN(CCOc1ccccc1)S(=O)(=O)c1ccc2oc3ccccc3c2c1	60*	100	118	108	100	29
COC(=O)CC1=C(C(=O)OC)C(c2ccc3c(c2)OCO3)C(C#N)=C(N)O1 (stereo not drawn)	10	98	?	100	98	·
C=CCSc1nc(C)c(CC(=O)OCC(C)C)c(=O)[nH]1	48*	106	108	102	101	18
SMILES	Avidin fluor	RGS16-Gao HTS	RGS7-Gao reg	RGS4-Gao reg	RGS8-Gao	GSH bead fluor
COc1ccc(NC(=O)CSc2nnc(CNC(=O)COc3ccc(Cl)cc3)o2)c(OC)c1	38	104	106	105	104	14
CCCNCC(O)Cn1c2ccccc2n2c(=O)cc(C)c(C#N)c12 (stereo not drawn)	14	114	106	102	103	15
CC(=O)Nc1ccc(S(=O)(=O)N2CCSC2c2ccc(Cl)cc2)cc1 (stereo not drawn)	9	60	100	97	86	265*
Cc1onc(-c2ccccc2Cl)c1C(=O)N1CCCc2ccccc21	10	100	99	100	101	30
O=C(CCCCn1c(=O)[nH]c2ccccc2c1=O)NCCc1c[nH]c2ccccc12	7	91	101	103	96	14
COc1ccccc1NC(=O)CCN1CCCCCC1	-2	-2.5*	0.6*	3.0*	4.6*	32
Cc1ccc(CSc2ncccc2C(=O)O)cc1	14	97	100	104	95	11
CN1CCN(C(=O)CSc2cc(=O)n(C)c3ccccc23)CC1	7	106	100	103	101	18
COC(=O)C1CCN(C(=O)C(C)Oc2ccc(Cl)cc2Cl)CC1 (stereo not drawn)	57*	104	138	108	102	28
COc1ccc(/C=C/C(=O)c2ccccc2)cc1COc1ccccc1F	90*	107	126	104	99	11
Cc1nnc(Cl)c2nn(-c3ccccc3F)c(C)c12	4	105	103	102	101	8
COc1ccc(-n2c(SCC(=O)O)nnc2-c2ccc(NC(=O)c3ccccc3)cc2)cc1	6	94	?	95	96	·
COc1cccc(OC)c1OCCCCN1CCCC1	56*	95	107	98	100	15
CCn1c(CSc2nc3ccccc3s2)nnc1SCC(=O)c1ccc(O)c(O)c1	4	65	67	68	76	268*
CC(C)N1CCN(Cc2ccc(C#CC(C)(C)O)s2)CC1CCO (stereo not drawn)	2	100	99	99	97	8
CCOC(=O)c1nc(C)sc1-c1ccnn1S(=O)(=O)c1ccccc1C(F)(F)F	3	109	?	110	105	·
Cc1ccc(NC(=O)CCCSc2ccccc2)cc1S(=O)(=O)N1CCOCC1	101*	113	149	110	101	10
Cc1cc(C(C)(C)C)oc1C(=O)Nc1ccc(CC(=O)O)cc1	4	62	93	93	100	239*
O=c1[nH]c(SCc2nc3c(cnn3-c3ccccc3)c(=O)[nH]2)nc2ccccc12	18	102	99	101	99	9
O=C(CSc1nnnn1C1CCCC1)Nc1ccc(F)cc1	89*	108	129	109	107	37
